Records with an inconclusive call do not appear. Active and inactive are the calls of the source. Calls come from the whole dose curve; as a rule, active = well fitted curve in the direction sought with a large enough effect in the repeat runs; inconclusive = weak or mixed curves; inactive = no such curve, though single readings can be large; an effect the other way counts as inactive or inconclusive.
Experiments:
[1] = A CellTox Green Cytotoxicity Assay to monitor cytotoxicity in HEK293 cells - 32 hour (AID 1224881); note: nearly all actives have a fitted effect of over 40% in size
In short: (§1)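 Each value comes from one timepoint of a single continuous run in which HEK293 cells with CellTox Green were exposed to compound for up to 40 h at 37 C, dye fluorescence rising with cell death.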

[2] = A CellTox Green Cytotoxicity Assay to monitor cytotoxicity in HepG2 cells - 0 hour (AID 1224882); note: nearly all actives have a fitted effect of over 35% in size
In short: (§2)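 Continuous culture of HepG2 cells with a membrane-impermeant DNA dye; rising fluorescence marks dead cells. Compound exposure lasted up to 40 h at 37 C, with reads every 8 h from 0 h.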

[3] = A CellTox Green Cytotoxicity Assay to monitor cytotoxicity in HepG2 cells - 32 hour (AID 1224883); note: nearly all actives have a fitted effect of over 50% in size
In short: as §2

[4] = A CellTox Green Cytotoxicity Assay to monitor cytotoxicity in HEK293 cells - 8 hour (AID 1224884); note: nearly all actives have a fitted effect of over 35% in size
In short: as §1

[5] = qHTS RealTime-Glo MT Cell Viability Assay in HepG2 cells - 16 hour (AID 1224885); note: nearly all actives have a fitted effect of over 50% in size
In short: (§3)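 qHTS, HepG2, 600 cells/well, RealTime-Glo (NanoLuc + prosubstrate) added with cells; 5 h preincubation; DMSO compound addition; 37 C; luminescence at 0/8/16/24/32/40 h.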

[6] = qHTS RealTime-Glo MT Cell Viability Assay in HEK293 cells - 24 hour (AID 1224886); note: top concentration of the series differs between compounds; nearly all actives have a fitted effect of over 50% in size
In short: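 Assay medium contained NanoLuc luciferase plus cell-permeant prosubstrate, added with HEK293 cells at 600 cells/well. After 5 h at 37 C/5% CO2 compounds were added; plates stayed at 37 C for 40 h with serial luminescence reads.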

[7] = qHTS RealTime-Glo MT Cell Viability Assay in HEK293 cells - 8 hour (AID 1224887); note: top concentration of the series differs between compounds; nearly all actives have a fitted effect of over 50% in size
In short: (§4)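 qHTS format; HEK293 cells with NanoLuc/prosubstrate reagent, 37 C/5% CO2 for 5 h pre-dosing; compounds 23 nL in DMSO; luminescence at each time point reflects viable cells.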

[8] = A CellTox Green Cytotoxicity Assay to monitor cytotoxicity in HEK293 cells - 16 hour (AID 1224888); note: nearly all actives have a fitted effect of over 35% in size
In short: as §1

[9] = qHTS RealTime-Glo MT Cell Viability Assay in HepG2 cells - 0 hour (AID 1224889); note: nearly all actives have a fitted effect of over 50% in size
In short: as §3

[10] = qHTS RealTime-Glo MT Cell Viability Assay in HEK293 cells - 0 hour (AID 1224880); note: top concentration of the series differs between compounds; nearly all actives have a fitted effect of over 45% in size
In short: as §4

Measured: Potency

CCCCCC[C@@H](CCC)C(=O)O
not listed: [10]
inactive: all other assays above

CCCc1ccc(N)cc1
not listed: [3]
inactive: all other assays above

Cn1cnc2c(=O)[nH]c(N)nc21
not listed: [10]
inactive: all other assays above

CN(C)N=Nc1ccccc1
not listed: [3]
inactive: all other assays above

Source: PubChem BioAssay (Tox21)
